Sfp PPTase inh: qHTS Assay for Inhibitors of Bacillus subtilis Sfp phosphopantetheinyl transferase (PPTase). 3.5% of 310,000 active. Biochemical Sfp PPTase activity, qHTS. Potency, µM, for inactives: largest response in the series, negative = inhibition, usual class: inhibitors;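 note: the enzyme is Sfp with the accession as filed and its product quenches rhodamine fluorescence; 0% = enzyme reaction without inhibitor and -100% = no enzyme wells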
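Buffer: 50 mM Hepes-Na pH 7.6, 10 mM MgCl2, 0.01% Nonidet P-40, 0.01% BSA. Enzyme 15 nM, pre-exposed to compound 15 min; substrates then added and fluorescence change tracked over 30 min.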
JMJD2A Tudor inh: qHTS Assay for Inhibitors of JMJD2A-Tudor Domain; Lysine-specific demethylase 4A (Homo sapiens), O75164; AlphaScreen JMJD2A-Tudor / H3K4me3 peptide binding; Potency, µM (titrated, usually from 114 µM), without a hit: top-dose activity change, negative = inhibition, most hits filed as inhibitors; 4.4% of 390,000 active; AID 504339, 2011; note: % is set by controls: 0 for no effect and ±100 for the full control effect; nearly all actives have a fitted effect of over 50% in size
G9a inh: qHTS Assay for Inhibitors of Histone Lysine Methyltransferase G9a; G9a H3K9 monomethylation, AlphaScreen, 2 h; Potency, µM (doses to about 102 µM), without a hit: top-dose activity, negative = inhibition, most hits filed as inhibitors; 8.8% of 350,000 active; AID 504332, 2011; note: % is set by controls: 0 for no effect and ±100 for the full control effect; nearly all actives have a fitted effect of over 75% in size
Target sequence (Q96KQ7 913-1193 limits assumed): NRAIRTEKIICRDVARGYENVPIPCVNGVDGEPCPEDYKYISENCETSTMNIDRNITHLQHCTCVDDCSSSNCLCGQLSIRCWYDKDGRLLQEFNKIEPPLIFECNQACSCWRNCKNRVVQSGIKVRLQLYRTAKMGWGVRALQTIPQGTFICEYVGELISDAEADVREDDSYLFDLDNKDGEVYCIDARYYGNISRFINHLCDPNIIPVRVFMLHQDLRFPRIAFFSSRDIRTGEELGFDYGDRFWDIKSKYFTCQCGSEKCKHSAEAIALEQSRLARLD
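Using a bead-based AlphaScreen, monomethylated H3K9 product from 2 h room-temperature reactions (G9a 20 nM, peptide 500 nM, SAM 20 uM) was detected with 0.5 ug/mL rabbit anti-H3K9me1 antibody.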
HP1b binding inh: HTS for Inhibitors of HP1-beta Chromodomain Interactions with Methylated Histone Tails; AlphaScreen HP1-beta / biotin-H3K9me3 peptide binding; 0.56% of 390,000 active; AID 540317, 2011; Potency, µM (series often up to 114 µM), for the others: at the top dose activity change, negative = inhibition, most hits filed as inhibitors; Chromobox protein homolog 1 (Homo sapiens), P83916; note: nearly all actives have a fitted effect of over 70% in size
Target sequence (P83916 whole entry, looked up): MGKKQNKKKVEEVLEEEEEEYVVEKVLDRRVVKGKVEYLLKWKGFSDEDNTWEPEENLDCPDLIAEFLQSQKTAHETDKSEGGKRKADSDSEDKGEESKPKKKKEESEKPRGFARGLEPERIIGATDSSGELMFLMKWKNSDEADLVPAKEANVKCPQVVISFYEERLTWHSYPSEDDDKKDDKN
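Compound inhibition of the preformed complex between 50 nM HP1-beta and 50 nM biotinylated H3K9me3 peptide was read by AlphaScreen. Buffer was PBS pH 7.4 with 0.01% Tween-20. Incubations ran 30 min at room temperature, with 10 ug/mL donor/acceptor beads.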
BAZ2B inh: qHTS Assay for Inhibitors of BAZ2B; Bromodomain adjacent to zinc finger domain protein 2B (Homo sapiens), Q9UIF8; AlphaScreen BAZ2B-H3K14Ac peptide displacement; Potency, µM (titrated, usually from 114 µM), for inactives: at the top dose activity change, negative = inhibition, most hits filed as inhibitors; 4.4% of 360,000 active; AID 504333, 2011; note: % is set by controls: 0 for no effect and ±100 for the full control effect; nearly all actives have a fitted effect of over 60% in size
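AlphaScreen luminescence quantifies BAZ2B engagement of H3K14Ac peptide; the protein and biotinylated peptide are both at 50 nM final, buffer PBS pH 7.4 with 0.01% Tween-20, all steps at room temperature.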
* hit, by the source's call; [ ] = dose if it differs, or a comment. Sampled rows, rich in hits. Any-hit rate of the full collection: about 12%. Calls come from the whole dose curve; as a rule, active = well fitted curve in the direction sought with a large enough effect; inconclusive = small, poorly fitted or top-dose-only effect, or another doubt; inactive = no such curve, though single readings can be large; an effect the other way counts as inactive or inconclusive. Potency is the fitted concentration of half-maximal effect.

Results for COc1cccc(NC(=O)CN2CCSc3ccccc32)c1 ?
Sfp PPTase inh: 63µM*; JMJD2A Tudor inh: -33%; G9a inh: 22µM*; HP1b binding inh: 3%; BAZ2B inh: inconclusive

What do the screens show for `Cc1cc(Nc2ccc(F)c(Cl)c2)n2nc(C)nc2n1`?
Sfp PPTase inh: 9%; JMJD2A Tudor inh: 3%; G9a inh: inconclusive; HP1b binding inh: 23%; BAZ2B inh: 5%

What do the screens show for `C#CCOCCOCCOCCNc1nc(N2CCN(C(=O)CCCCCCCCCCNC(=O)[C@H](CCCCN)n3cc(C)nn3)CC2)nc(N2CCN(C(=O)CCCCCCCCCCNC(=O)[C@H](CCCN=C(N)N)n3cc(C[C@@H](C)CC)nn3)CC2)n1`?
JMJD2A Tudor inh: 56µM*; G9a inh: -7%[2.33 µM]; HP1b binding inh: inconclusive; BAZ2B inh: inconclusive

Results for CCCN1CNc2c(c(=O)[nH]c(=S)n2CCc2c(C)cccc2C)C1 ?
JMJD2A Tudor inh: -16%; HP1b binding inh: 41%

How did CCn1c(SCC(=O)NCc2ccco2)nnc1-c1cccs1 do in these assays?
Sfp PPTase inh: 14µM*; JMJD2A Tudor inh: -18%; G9a inh: inconclusive; HP1b binding inh: 30%; BAZ2B inh: inconclusive

Results for COc1ccc(CC(=O)NNC(=O)CSc2nc(C)c(C)c(=O)[nH]2)cc1 ?
Sfp PPTase inh: 89µM*; JMJD2A Tudor inh: -5%; G9a inh: -27%; HP1b binding inh: -1%; BAZ2B inh: 3%

How did S=c1[nH]nc(-c2ccccc2)n1/N=C/C=C/c1ccco1 do in these assays?
Sfp PPTase inh: 50µM*; JMJD2A Tudor inh: 20µM*; G9a inh: 1.3µM*; HP1b binding inh: -19%; BAZ2B inh: inconclusive

Results for O=C(/C=C/c1ccc([N+](=O)[O-])cc1)c1cccnc1 ?
Sfp PPTase inh: 18µM*; JMJD2A Tudor inh: inconclusive; G9a inh: inconclusive; HP1b binding inh: 18%; BAZ2B inh: 0%

What do the screens show for `CSc1ccccc1C(=O)NCC(c1ccco1)N(C)C` (stereo not drawn)?
Sfp PPTase inh: 15%; JMJD2A Tudor inh: -2%; G9a inh: 40µM*; HP1b binding inh: 22%; BAZ2B inh: -17%

Results for CN(CCOc1ccccc1)C(=O)CNC(=O)c1ccc(C(C)(C)C)cc1 ?
JMJD2A Tudor inh: -1%; G9a inh: -4%[12.7 µM]; HP1b binding inh: 31%; BAZ2B inh: -5%

How did O=C(O)C1CCN(C(=O)c2ccc(Cl)cc2)CC1 do in these assays?
Sfp PPTase inh: 1%; JMJD2A Tudor inh: -9%; G9a inh: 10%[59 µM]; HP1b binding inh: 30%; BAZ2B inh: 9%

What do the screens show for `Fc1ccc(Nc2nc(NCc3ccco3)nc3nccnc23)cc1`?
JMJD2A Tudor inh: -8%[57.1 µM]; HP1b binding inh: 15%[57 µM]

Results for COc1ccc(C(=O)CN2CCN(S(=O)(=O)c3cccc([N+](=O)[O-])c3)CC2)cc1OC ?
Sfp PPTase inh: 35µM*; JMJD2A Tudor inh: -10%; G9a inh: 8.9µM*; HP1b binding inh: 32%; BAZ2B inh: 4%

What do the screens show for `O=C(N/N=C/c1cccc(F)c1)c1cc(-c2ccco2)nc2ccccc12`?
Sfp PPTase inh: -5%; JMJD2A Tudor inh: inconclusive; G9a inh: inconclusive; HP1b binding inh: 28µM*; BAZ2B inh: 6.3µM*

What do the screens show for `CN(Cc1c(F)cccc1Cl)C(=O)CCc1c[nH]c2ccccc12`?
Sfp PPTase inh: 12%; JMJD2A Tudor inh: inconclusive; G9a inh: inconclusive; HP1b binding inh: -17%; BAZ2B inh: 71µM*

Results for COc1ccc(-n2c(SCC(=O)O)nc3sc4c(c3c2=O)CCCC4)cc1 ?
Sfp PPTase inh: -3%; JMJD2A Tudor inh: -15%; G9a inh: inconclusive; HP1b binding inh: 23%; BAZ2B inh: -20%

What do the screens show for `Cc1ccc(NC(=S)N(CCCN2CCOCC2)Cc2cccs2)c(C)c1`?
Sfp PPTase inh: 25µM*; JMJD2A Tudor inh: -10%; G9a inh: inconclusive; HP1b binding inh: -1%; BAZ2B inh: 2%

How did Cc1cc(-n2c(C)cc(C(=O)CSc3nncn3C(C)C)c2C)no1 do in these assays?
JMJD2A Tudor inh: -26%; G9a inh: 56µM*; HP1b binding inh: 14%; BAZ2B inh: -32%

What do the screens show for `COc1ccc(Br)cc1C(=O)Nc1cccc2ccc(C)nc12`?
JMJD2A Tudor inh: -7%; G9a inh: 6%[59 µM]; HP1b binding inh: 0%; BAZ2B inh: -13%

How did CC1=CC(C)(C)n2c(O)c(N=N)c3c(C)ccc1c32 do in these assays?
Sfp PPTase inh: 12%; JMJD2A Tudor inh: 45µM*; G9a inh: 50µM*; HP1b binding inh: -16%[57 µM]; BAZ2B inh: inconclusive

What do the screens show for `Cc1ccccc1NC(=S)Nc1ccc2[nH]c(=O)[nH]c2c1`?
Sfp PPTase inh: -28%; JMJD2A Tudor inh: -16%; G9a inh: 50µM*; HP1b binding inh: -4%; BAZ2B inh: -10%

Results for CCN(CC(=O)Nc1c(F)cccc1F)C(=O)Cc1csc(-c2ccc(OC)c(OC)c2)n1 ?
JMJD2A Tudor inh: -12%; G9a inh: -20%; HP1b binding inh: 13%; BAZ2B inh: -1%

Results for Nc1nnc(-c2ccccc2Cl)s1 ?
Sfp PPTase inh: inconclusive; JMJD2A Tudor inh: 8%; G9a inh: 22µM*; HP1b binding inh: -19%; BAZ2B inh: 2%

What do the screens show for `C/C(=N\Nc1ccc(F)cc1F)c1ccc(F)cc1`?
Sfp PPTase inh: 3%; G9a inh: 10%[0.501 µM]; BAZ2B inh: -1%

How did COc1ccc(S(=O)(=O)N=Nc2c(O)[nH]c3ccccc23)cc1 do in these assays?
Sfp PPTase inh: -13%; JMJD2A Tudor inh: -27%; G9a inh: 3.2µM*; HP1b binding inh: 61%; BAZ2B inh: -3%

Results for Nc1cccc(-n2nncc2-c2ccc(Cl)cc2)c1 ?
Sfp PPTase inh: 7%; G9a inh: inconclusive

How did CC(C)CCCC(C)CCCC(C)CCCC(C)C(=O)O (stereo not drawn) do in these assays?
Sfp PPTase inh: -15%

What do the screens show for `COc1ccc(NC(=O)CSc2nc3[nH]ncc3c(=O)[nH]2)cc1OC`?
JMJD2A Tudor inh: inconclusive; G9a inh: 45µM*; HP1b binding inh: 34%; BAZ2B inh: -24%

Screening data from PubChem.
